Pf growth 48h: Primary qHTS for delayed death inhibitors of the malarial parasite plastid, 48 hour incubation | P. falciparum luciferase growth in erythrocytes, 48 h | Potency, µM (doses to about 28.7 µM), without a hit: top-dose activity change, negative = inhibition, most hits filed as inhibitors | 310,000 tested, 5.9% active | AID 504832, 2011; further: potency means the concentration at half of the fitted maximal effect; on the % scale 0 is the no-effect control and ±100 the full control effect
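Growth was read as firefly luciferase luminescence after a 48 h, 37 C, 5% CO2 exposure of compounds to reporter-bearing P. falciparum cultures (0.1% parasitemia, 2% hematocrit final) in Albumax-supplemented RPMI 1640.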
AMA1-RON2 inh: qHTS for Inhibitors of AMA1-RON; Towards Development of Antimalarial Drug Lead: Primary Screen; Plasmodium falciparum AMA1 (3D7) - RON2 peptide interaction; 360,000 tested, 0.2% active; AlphaScreen AMA1-biotinylated RON2 peptide binding; Potency, µM (doses to about 58.2 µM), for the others: top-dose activity change, negative = inhibition, most hits filed as inhibitors;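 further: potency means the concentration at half of the fitted maximal effect; 0% = vehicle wells and -100% = peptide control; nearly all actives have a fitted effect of over 45% in size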
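AMA1 (3D7) with his tag at 25 nM final met compounds first, then biotinylated RON2 peptide at 25 nM; detection used donor plus acceptor beads, 10 µg/mL apiece, read by AlphaScreen after 30 min at room temperature.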
NS1 inh: qHTS Assay for Inhibitors of Influenza NS1 Protein Function | Potency, µM (titrated, usually from 46.1 µM), without a hit: at the highest dose activity, positive = more growth | 270,000 tested, 0.4% active; calls by dose curve; further: potency means the concentration at half of the fitted maximal effect; actives are rising curves; nearly all actives have a fitted effect of over 50% in size
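Compounds were scored for reversing the slow growth caused by influenza A NS1 in S. cerevisiae, measured by optical density at 600 nm. Assay medium contained 2% galactose at pH 6.0; NS1-free yeast of the same strain were the positive control.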
SARS PLpro yeast-1: qHTS of Yeast-based Assay for SARS-CoV PLP | S. cerevisiae expressing SARS-CoV PLpro, growth rescue | Potency, µM (doses to about 32.9 µM), inactives show at the top dose activity, positive = growth rescue, hits mostly activators | 330,000 tested, 0.19% active | AID 485353, 2010; calls by dose curve; further: potency means the concentration at half of the fitted maximal effect; 0% is about no effect; nearly all actives have a fitted effect of over 55% in size
Pf growth 96h: Primary qHTS for delayed death inhibitors of the malarial parasite plastid, 96 hour incubation; P. falciparum luciferase reporter growth, 96 h; Potency, µM (series often up to 28.7 µM), inactives show at the top dose activity change, negative = inhibition, actives largely listed as inhibitors; 320,000 tested, 6.9% active; further: potency means the concentration at half of the fitted maximal effect; on the % scale 0 is the no-effect control and ±100 the full control effect
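Erythrocytes infected with luciferase-expressing P. falciparum were dispensed at 2% hematocrit and 0.05% parasitemia (final), then incubated with compounds 96 hours at 37 C in 5% CO2. Luminescence after detection reagent addition reported growth.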
HCV inh: qHTS Assay for Inhibitors of Hepatitis C Virus (HCV) | Huh7.5.1 HCVcc-Cre infection, luciferase reporter, 44 h | 340,000 tested, 3.4% active | Potency, µM (doses to about 41.8 µM), inactives show at the top dose activity change, negative = inhibition, most hits filed as inhibitors | AID 651820, 2012; further: potency means the concentration at half of the fitted maximal effect; on the % scale 0 is the no-effect control and ±100 the full control effect
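Cells seeded at 1,000/well and cultured 4 h, then compounds added followed by HCVcc-Cre virus (~0.5 moi). After 44 h further culture, luciferase substrate was added, plates held 15 min at room temperature, and luminescence read for 15 sec.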
SARS PLpro yeast-2: qHTS of Yeast-based Assay for SARS-CoV PLP: Hit Validation; shares compounds with SARS PLpro yeast-1; yeast expressing SARS-CoV PLpro, growth phenotype rescue; calls only; 1,000 tested, 19% active; AID 652038, 2013; call rule not given here
CLK4 cf ADPGlo: Confirmaiton Assay for Inhibitors of CDC-like Kinase 4 (ADP-Glo Assay) | Potency, µM (series often up to 80 µM), for inactives: top-dose activity, negative = inhibition, actives largely listed as inhibitors | recombinant Clk4, RS peptide, ADP-Glo luminescence | shares compounds with Pf growth 48h | 65 tested, 80% active
Target sequence (Q9HAZ1 whole entry, looked up): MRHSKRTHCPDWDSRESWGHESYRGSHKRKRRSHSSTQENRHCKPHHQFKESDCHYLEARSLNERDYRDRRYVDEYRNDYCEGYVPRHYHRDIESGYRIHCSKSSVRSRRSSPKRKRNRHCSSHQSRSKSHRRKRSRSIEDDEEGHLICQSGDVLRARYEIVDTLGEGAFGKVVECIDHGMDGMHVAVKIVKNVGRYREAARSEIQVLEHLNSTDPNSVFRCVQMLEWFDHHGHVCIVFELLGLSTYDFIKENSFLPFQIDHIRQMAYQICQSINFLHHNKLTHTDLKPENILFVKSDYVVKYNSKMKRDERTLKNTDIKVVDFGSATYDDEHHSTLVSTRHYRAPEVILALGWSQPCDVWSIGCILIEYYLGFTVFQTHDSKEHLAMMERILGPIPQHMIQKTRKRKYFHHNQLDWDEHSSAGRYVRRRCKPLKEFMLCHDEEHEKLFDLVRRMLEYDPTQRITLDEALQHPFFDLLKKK
CLK4 cf ADP-FP: Confirmation Assay for Inhibitors of CDC-like Kinase 4 (ADP-FP Assay); shares compounds with Pf growth 48h; recombinant Clk4, ADP Transcreener FP, RS peptide; Potency, µM (top dose mostly 80 µM), for the others: at the top dose activity, negative = inhibition, actives largely listed as inhibitors; 65 tested, 70% active; AID 1983, 2009
HCV confirm: qHTS Assay for Inhibitors of Hepatitis C Virus (HCV): Confirmation Assay for Cherry-picked Compounds; shares compounds with HCV inh; HCVcc-Cre infectious virus cell assay, luciferase, inhibition; Potency, µM (highest dose often 41.8 µM), for inactives: top-dose activity, negative = inhibition, actives largely listed as inhibitors; 640 tested, 78% active; further: potency means the concentration at half of the fitted maximal effect; nearly all actives have a fitted effect of over 80% in size
HCV host tox: qHTS Assay for Inhibitors of Hepatitis C Virus (HCV): Cytotoxicity Counterscreen for Cherry-picked Compounds | 640 tested, 22% active | Potency, µM (doses to about 41.8 µM), for the others: top-dose activity change, negative = cytotoxicity, hits mostly inhibitors | HCV host cell line cytotoxicity counterscreen | AID 720576, 2013 | shares compounds with HCV inh;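 further: potency means the concentration at half of the fitted maximal effect; 44 h compound exposure; on the % scale 0 is the no-effect control and ±100 the full control effect; nearly all actives have a fitted effect of over 55% in size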
Active calls of the source: *; i = inactive; ? = inconclusive; / = no result shown. Hits are enriched below; roughly 12% of the tested compounds scored in any of these assays. Unless noted, the call rests on the fitted dose curve; in most records, active means well fitted curve in the direction sought with a large enough effect; inconclusive means small, poorly fitted or top-dose-only effect, or another doubt; inactive means no such curve, though single readings can be large; an effect the other way counts as inactive or inconclusive.

SMILES	Pf growth 48h	AMA1-RON2 inh	NS1 inh	SARS PLpro yeast-1	Pf growth 96h	HCV inh	CLK4 cf ADPGlo	CLK4 cf ADP-FP	others
Fc1cccc(CNc2ncnc3ccc(-c4cccnc4)cc23)c1	?	/	/	-3.0%	14.7µM*	/	2.82µM*	6.31µM*
Cc1cccc(-c2ccc3ncnc(NCc4cccc(F)c4)c3c2)c1	0.0415µM*	/	/	-13.7%	1.31µM*	/	3.98µM*	7.94µM*
COc1ccc(/C=N/NC(=O)c2cccnc2)cc1COc1ccc(NC(C)=O)cc1	12.2%	32.7%	-6.7%	-1.9%	41.3%	-5.6%	/	/
c1csc(CNc2ncnc3ccc(-c4ccc5c(c4)OCO5)cc23)c1	?	/	/	1.2%	?	/	0.0708µM*	0.0447µM*
c1csc(CNc2ncnc3ccc(-c4ccoc4)cc23)c1	?	/	/	1.9%	?	/	0.224µM*	0.251µM*
CN(Cc1ccco1)c1ncnc2ccc(-c3ccc4c(ccn4C)c3)cc12	10.4µM*	/	/	-22.1%	9.28µM*	/	14.1µM*	?
CC(C)(C)n1nnnc1C(c1cccnc1)N1CCOCC1 (stereo unspecified)	-0.4%	-16.7%	1.6%	-0.7%	24.9%	7.8%	/	/
c1cncc(CNc2ncnc3ccc(-c4ccco4)cc23)c1	?	/	/	0.6%	?	/	2.82µM*	8.91µM*
Cc1ccc(S(=O)(=O)N(C)/N=C2/C(=O)N(CC(=O)O)c3ccccc32)cc1	12.3%	-15.0%	1.3%	0.7%	?	11.1%	/	/
CCOC(=O)CSc1nc2c(sc(=S)n2Cc2ccco2)c(=O)n1-c1ccccc1	?	-3.7%	?	?	?	?	/	/	SARS PLpro yeast-2=i
COc1ccc(Cl)cc1NC(=O)COC(=O)/C=C/c1c(C)nn(C2CCS(=O)(=O)C2)c1Cl (stereo unspecified)	?	2.4%	8.5%	?	?	?	/	/	SARS PLpro yeast-2=i
CN(Cc1ccco1)c1ncnc2ccc(-c3ccc4c(c3)OCO4)cc12	?	/	/	4.3%	?	/	0.0631µM*	0.0501µM*
Cc1cccc(-c2ccc3ncnc(NCc4cc(C)cs4)c3c2)c1	11.7µM*	/	/	0.4%	9.28µM*	/	14.1µM*	?
Cc1csc(CNc2ncnc3ccc(-c4cccc(Cl)c4)cc23)c1	7.38µM*	/	/	-23.1%	2.33µM*	/	12.6µM*	?
COc1cccc(-c2ccc3ncnc(NCc4cccnc4)c3c2)c1	?	/	/	5.8%	?	/	2.51µM*	4.47µM*
COC(=O)Cn1c(CN2CCOCC2)nc2c1c(=O)n(C)c(=O)n2C	27.2%	-0.8%	-0.4%	?	32.7%	27.4%	/	/	SARS PLpro yeast-2=i
CN(Cc1ccco1)c1ncnc2ccc(-c3cccc(Cl)c3)cc12	6.57µM*	/	/	-12.5%	9.28µM*	/	1.41µM*	1.58µM*
CCCCCCn1cc(CN2CC(N3CCN(Cc4ccccc4F)CC3)CS2(=O)=O)nn1 (stereo unspecified)	/	-11.9%	/	/	/	/	/	/
CC(Sc1nc(N)cc(N)n1)C(=O)Nc1ccc(N2CCOCC2)cc1 (stereo unspecified)	1.1%	2.9%	/	-6.7%	10.0%	18.6%	/	/
Cc1csc(CNc2ncnc3ccc(-c4ccc5c(ccn5C)c4)cc23)c1	3.7µM*	/	/	-12.6%	5.86µM*	/	14.1µM*	39.8µM*
Cc1cc(C)c2nc(NNC(=O)c3ccc(S(=O)(=O)N4CCc5ccccc5C4)cc3)sc2c1	2.33µM*	40.9%	?	5.62µM*	3.7µM*	4.47µM*	/	/	SARS PLpro yeast-2=?;HCV confirm=3.53µM*;HCV host tox=?
Cc1cccc(CNc2ncnc3ccc(-c4ccccc4Cl)cc23)c1	5.22µM*	/	/	-17.2%	1.47µM*	/	7.94µM*	?
COCC(=O)Nc1cc(C(=O)NCCc2ccccc2)ccc1Cl	226.9%	0.0%	-9.6%	-20.1%	218.9%	17.9%	/	/
Fc1cccc(CNc2ncnc3ccc(-c4ccccc4Cl)cc23)c1	5.86µM*	/	/	0.0%	2.08µM*	/	7.94µM*	10µM*
Cc1csc(CNc2ncnc3ccc(-c4ccco4)cc23)c1	?	/	/	-5.5%	7.2%	/	-1.7%	-8.8%
SMILES	Pf growth 48h	AMA1-RON2 inh	NS1 inh	SARS PLpro yeast-1	Pf growth 96h	HCV inh	CLK4 cf ADPGlo	CLK4 cf ADP-FP	others
Cc1cccc(-c2ccc3ncnc(N(C)Cc4ccco4)c3c2)c1	11.7µM*	/	/	-3.6%	?	/	2.51µM*	3.16µM*
CC1(C)CC(=O)C=C(NCC(O)c2ccccc2)C1 (stereo unspecified)	3.1%	1.4%	-2.3%	0.2%	?	15.3%	/	/
C=CCc1ccc(OCCn2cncn2)c(OC)c1	7.7%	-8.5%	-14.4%	?	0.0%	5.7%	/	/	SARS PLpro yeast-2=i
Cc1cccc(CNc2ncnc3ccc(-c4cccc(Cl)c4)cc23)c1	6.57µM*	/	/	0.3%	4.15µM*	/	12.6µM*	?
CCCN1CCN(C(=S)Nc2ccc([N+](=O)[O-])cc2)CC1	-14.9%	-6.8%	-8.5%	-22.1%	-102.3%	5.5%	/	/
Cc1cc(C)c(C(=O)N(C)CC2CCCN(CCc3ccccc3F)C2)o1 (stereo unspecified)	?	7.0%	8.6%	-5.4%	-1.4%	/	/	/
O=C(O)C(c1ccccc1)C1(O)CC2CCC1C2 (stereo unspecified)	/	-8.6%	/	/	/	13.9%	/	/
C/C(=N\NC(=O)C(C)n1nc(C)c([N+](=O)[O-])c1C)c1ccccc1O (stereo unspecified)	9.28µM*	85.6%	15.3%	?	?	2.51µM*	/	/	SARS PLpro yeast-2=i;HCV confirm=7.91µM*;HCV host tox=?
